PubChem BioAssay AID1347426 (Functional Genomics Laboratory (NCATS/FGL), 2020)
In all, about 31,000 sequences went through this assay and about 1,400 (4.5%) were called active. Many of the other results were omitted from the sample, so actives are more common in it than they were. Unmarked numbers belong to inactive results.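 How the source made its calls: active means median seed-adjusted z-score above 1 or below -1; inactive means the rest.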

Assay: Novel Modifiers of Survival Motor Neuron (SMN) Protein: Gene Identification via Genome-wide siRNA Screen;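 further: luminescence tracks full-length SMN protein made from the SMN2 reporter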
Conditions: HEK293T SMN2-luciferase reporter, siRNA knockdown, 72 h; actives lie on both sides
In short: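 Luciferase signal, proportional to full-length SMN made from an SMN2 cDNA reporter in stable HEK293T cells, was read 72 h after siRNA reverse transfection. Values were expressed as MAD scores after non-targeting-control normalization and log10 conversion; seed analysis flagged off-targets.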

| Sequence | median seed-adjusted z-score |
| --- | --- |
| GCUACUUCUCAGUUGCUAATT against NDST4 | 0.426 |
| GCUGCUAUUUGAUAGACCATT against HNRNPM | 0.499 |
| UGACAUCCGUGACCUCUAATT against LHX9 | 0.157 |
| CCGUGUCCAGGAACCUAUATT against LPHN3 | -0.0576 |
| CAGCUGUUGUUGAGCGAAUTT against CASP2 | 0.421 |
| GGCUUUAAGAUCACGCAGATT against SNRPA | -2.09 (active) |
| GCAGCAUCAAUGUCUGGAATT against SLC6A8 | -0.0673 |
| GGACUAAGUGAAGAGCUUATT against NFYB | -0.29 |
| CGUUGUCACUGAGAUCACATT against AVIL | -0.127 |
| CCUACUAUCAAGAUUCAAATT against HERC3 | -0.0884 |
| AGCUACCGAUGGAAGAGGATT against CLK3 | -1.11 (active) |
| AGUGCGCCCAGAAUCUAAATT against ZNF689 | 0.448 |
| GGACCAACCCAGAAUCGUATT against MAOB | 0 |
| GAUAAAAGGUUACAAACGATT against HIF1AN | -0.0315 |
| CAACCUGCUCUACAGCAAATT against PRSS27 | 1.03 (active) |
| CAGCUGCUAUCAGAACGGATT against APBA2 | 1.66 (active) |
| CACCUAUAGUGACGAUAUATT against MEP1B | 1.46 (active) |
| GGGUCAAGAUCGAGGAUAATT against MYOM3 | -0.012 |
| GUUUAUUUCGUACACUAAATT against KTI12 | 0.0814 |
| CCACGAGAUUUCACAAACATT against PRKD3 | -0.906 |
| AGAUCUCGUGGUUCUGGAATT against RPUSD1 | 0.327 |
| GACUCCCAUUUGAGACUUUTT against ZMAT1 | -0.123 |

| Sequence | median seed-adjusted z-score |
| --- | --- |
| CCAGUCACUGCAUAACAUUTT against PSMD9 | 0.266 |
| GGCUCAAUGUGGACUACAATT against HS3ST1 | 1.21 (active) |
| GAAUCAUAAUCGCUCCUUUTT against SPRR1A | -0.0536 |
| CAUGAUCUCCGGCUACCUATT against SLCO2B1 | 0.289 |
| GGCUCUUACAAGUCCUUAUTT against CHRM2 | 0.053 |
| CUACAUUGCUGGGACUAAUTT against RRM1 | -5.51 (active) |
| GGAAGAACUUUCUCGGUAATT against TIMP2 | 0.0444 |
| CGAGACGUAUUAUAUCUUUTT against COL4A3BP | 0.0391 |
| CAGAAUAAAUCACACCCUATT against INSL3 | -0.037 |
| GAGUCAGGAUCGCAAGUCATT against SAFB2 | 0.0394 |
| CAACCUUGCGGCAUGCAAATT against PRSSL1 | -0.221 |
| GAGAUUGGGUGGAAGAGAATT against FOXD2 | -0.0853 |
| GCAAAACCCUGGAAGGAUATT against KCTD11 | 0.374 |
| CAGAUUACGUUUAUAAGAATT against ZNF274 | 0.452 |
| GCUUCCCGAUUAACUGAAATT against MECP2 | -0.332 |
| GCUACUUACAGGUACCGUATT against PDCD11 | -0.335 |
| UGGGAGAAGUACAACAAUATT against FAM12A | 0.08 |
| UGGAGUAAAUGAUAAGAUATT against TRIM45 | -0.0974 |
| CGACAUUGCCCUGCUCAAATT against ELA2B | -0.154 |
| UUCCCAUAUUUAUUCGGACTT against AMH | -0.255 |
| GCUCCAACAUGGUCUACAATT against POLE | -1.55 (active) |
| GCAGUGCGUUCAGUGCAAATT against FHL2 | 0.475 |

| Sequence | median seed-adjusted z-score |
| --- | --- |
| GGUAUACACUGAAUAUCCUTT against LCP1 | -0.386 |
| CAGAUACUUUAGGACUCAATT against UGT2B4 | 0.0707 |
| CAAUAGGAUUAUCAUGAGATT against MRS2 | 1.38 (active) |
| GAUAUUUGCCUAUGCCUUUTT against ZMYND19 | 0.369 |
| GCACAAGGAGUGACCUUCUTT against GCHFR | -0.559 |
| CUCUCUUCGUAGAUCAAGATT against SFRS7 | 0.44 |
| GGCAAAUGGUUGAGACUGATT against YWHAE | 1.38 (active) |
| GCAACAGCAUUAUGACCCATT against COL10A1 | -0.0291 |
| GGAAUGAUCUGACUAACUUTT against PECI | -0.0254 |
| CUAUGACUGGAUUAGCGUATT against BEST2 | 0.415 |
| GAUGAUUACCAGGAACGAATT against CAPRIN1 | 1.36 (active) |
| CGGAGACCGUACGAAAGUATT against A2M | -1.96 (active) |
| CCAGAGCAAAGGCUAUGAATT against ZNF350 | 0.133 |
| CCAUUACAGAGGGAGUUCATT against NRBP1 | -1.13 (active) |
| GGGCGAGCAUUUUCGAGAATT against USP7 | 0.105 |
| GCAUUUACACUGUAUAUUATT against POU4F2 | 1.46 (active) |
| GAAACGCAAGGGUACAGAATT against RUVBL2 | -0.0764 |
| CUAUAGCUGUCUCCCAGAATT against PRICKLE2 | -1.12 (active) |
| GACCAUGAAUUUCAUUGUATT against MYLK3 | 0.316 |
| CCUGCGUCUCUACAACUAUTT against AURKB | 0.0901 |
| GGCACUCCAUGCUCACUGUTT against AGPAT1 | -1.38 (active) |
| CAUUCUGACCGUGAACAAUTT against CTRB1 | -0.214 |

| Sequence | median seed-adjusted z-score |
| --- | --- |
| UCAUCGAACUGAAUACCAATT against STARD3 | -0.314 |
| GCAGUGUAAUGGUAUCCGATT against VLDLR | 0.0487 |
| GGUGUGCGGUUCAUCUUCATT against ILVBL | 0.343 |
| CCACCUUUGCAACGCGGAATT against TPSD1 | 0.0848 |
| CAUCAUGACAUGUAUGAUUTT against PAFAH1B3 | -0.381 |
| GACUUGAAGAUGCUAAUCATT against TIPIN | 0 |
| CCACAAAGACCGUCGCUUUTT against RHOBTB2 | -0.139 |
| GCGGUUUACUAUAGACAAATT against IKBKAP | -0.0316 |
| AGAUAAGGAUGAAUUGAUATT against KLRB1 | -0.44 |
| GCCUCUACCUCUUCGAAAATT against CLEC11A | -1.1 (active) |
| GCAUGUAAGAAUCCACAAUTT against ZNF187 | 0.419 |
| GCUUGAGAACUACCAGGUUTT against TAL2 | -0.395 |
| CCAGCUCCACGAAAAAGAATT against ZNF395 | -0.0986 |
| AGGAGUCCCUAAUGCUACATT against TRIM74 | 0.0932 |
| ACAAGAUGACCAACACUAATT against ARHGAP1 | -1.14 (active) |
| CAUCUGAAGUGGUUAAGCATT against SLC25A26 | 0.0213 |
| CGCUACCUGUCCCUGUAUATT against GPR6 | 0 |
| GAAACAUCAUUUUUGCGAATT against THBS4 | -0.28 |
| GCUUAUUAGCCUCCAAUUUTT against ZSCAN5A | 0.31 |
| CAAUCCAACUAGUAGUUCATT against SP4 | -0.088 |
| CACGGAUUCUUGUUGGAAATT against RAB33B | -0.758 |
| GACUACCAGUUGAUCAUGUTT against TTBK1 | 0.00054 |

| Sequence | median seed-adjusted z-score |
| --- | --- |
| CUCUCUCUGCAACACCUUUTT against SLC39A3 | 0.0298 |
| GCAUUUAGGUACCAGCUCATT against SLC39A2 | 0.0602 |
| GGUUAGGGCUUGACCCAAATT against HIBADH | 0.234 |
| AGAGCUAGAUGGAAGAACATT against SFRS3 | 2.74 (active) |
| GGACAAAUUUUGGAGAGAATT against COG2 | 0.791 |
| GGUUCACGGUUCAAAAUCATT against SLC25A24 | -0.0384 |
| GCCUUACUCUGAUCUGGUATT against IL1RAP | -0.23 |
| GGUUUGAAGGGUUGACUCATT against STK38L | 0.079 |
| CAAUCGAACGUAAACAACATT against ADD3 | 0.0741 |
| CCUAUGAUCCAACACCAUATT against GMPPA | 0.619 |
| AGAGCGGUCUGACAGUGGATT against NUDT1 | -0.175 |
| GGCUGUAUCACAUCGGUUATT against CCR2 | -0.00107 |
| GCUGCGGCAUGAUCACUAATT against LBXCOR1 | 0.0938 |
| GAAUUUGCGAUGUACUUAATT against CSNK1A1 | -0.608 |
| GGACCAUUUAGAGAAGGUUTT against WARS2 | 0.21 |
| GGAGCCUUGUUGAUCCUUATT against FRAP1 | -1.02 (active) |
| GAACCUACAUCAUCAGUAUTT against GJA1 | 0.348 |
| CGAGUGAAAGAAUCAAUAUTT against OXSR1 | -0.0682 |
| GAAAUGUACCCUCCAGAAATT against CCNB1 | 0.163 |
| GGAUCAACCGCUGCUUGAATT against HELT | -0.192 |
